Assay outcomes: PubChem BioAssay, National Center for Advancing Translational Sciences (NCATS)
In the library only some 7.5% were active in any assay of this set; here they are far more common.
NPC1 promoter act: qHTS Assay for NPC1 Promoter Activators. Huh7 NPC1 promoter luciferase reporter, 24 h. Potency, µM (doses to about 9.22 µM), for inactives: at the highest dose activation, most hits filed as activators. 320,000 compounds, 2.4% hits. AID 485313, 2010; note: % of control where 0% means no effect; nearly all actives have a fitted effect of over 60% in size
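NPC1 promoter–luciferase Huh7 cells; 24 h compound; luminescence.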
Rab9 prom act: qHTS Assay for Rab9 Promoter Activators. Huh7 Rab9 promoter-luciferase reporter, luminescence, 24 h. Potency, µM (top dose mostly 9.22 µM), without a hit: at the top dose activation, negative = inhibition, usual class: activators. 320,000 compounds, 2.8% hits; note: % of control where 0% means no effect; nearly all actives have a fitted effect of over 60% in size
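Using Huh7 cells stably transfected with Rab9 promoter–luciferase, compounds were incubated 24 h at 37 °C, 5% CO2; luciferase luminescence was read 10 min after reagent addition.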
ELG1 genotox: qHTS screen for small molecules that induce genotoxicity in human embryonic kidney (HEK293T) cells expressing luciferase-tagged ELG1. HEK293T ELG1-luciferase reporter, luminescence, 16 h. Potency, µM (top dose mostly 46 µM), inactives show top-dose activity change, positive = activation, actives largely listed as activators. 330,000 compounds, 1.3% hits. AID 504466, 2011; note: % of control where 0% means no effect; nearly all actives have a fitted effect of over 60% in size
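16 hr compound incubation (37 °C, 5% CO2) of HEK293T cells carrying luciferase-tagged ELG1; luciferase then measured by ONE-Glo luminescence after 30 min at RT.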
KinaseGlo FLuc: Counterscreen for Luciferase (Kinase-Glo TM) Inhibition | 200,000 compounds, 0.28% hits | Kinase-Glo luciferase, ATP luminescence, 8 min | AID 1379, 2008 | Potency, µM (titrated, usually from 38.3 µM), for inactives: at the top dose activity change, negative = inhibition, actives largely listed as inhibitors | Luciferin 4-monooxygenase (Photuris pensylvanica), Q27757; note: % is set by controls: 0 for no effect and ±100 for the full control effect; nearly all actives have a fitted effect of over 60% in size
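Kinase-Glo luciferase light output from ATP and luciferin was measured with 10 uM ATP, within the enzyme's linear range. Buffer: 50 mM imidazole pH 7.2, 50 mM KCl, 7 mM MgCl2, 0.01% Tween 20, 0.05% BSA; luminescence read after 8 min at ambient temperature.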
FLuc modulator: qHTS profiling assay for firefly luciferase inhibitor/activator using purifed enzyme and Km concentrations of substrates (counterscreen for miR-21 project). Luciferin 4-monooxygenase (Photinus pyralis), P08659. purified FLuc, Km substrates, luminescence inhibition. Potency, µM (top dose mostly 57.5 µM), for inactives: top-dose activity change, negative = inhibition, most hits filed as inhibitors. 360,000 compounds, 6.9% hits;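 note: plate controls were vehicle for no effect and reference inhibitor for full effect; nearly all actives have a fitted effect of over 55% in size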
Target sequence (P08659 whole entry, looked up): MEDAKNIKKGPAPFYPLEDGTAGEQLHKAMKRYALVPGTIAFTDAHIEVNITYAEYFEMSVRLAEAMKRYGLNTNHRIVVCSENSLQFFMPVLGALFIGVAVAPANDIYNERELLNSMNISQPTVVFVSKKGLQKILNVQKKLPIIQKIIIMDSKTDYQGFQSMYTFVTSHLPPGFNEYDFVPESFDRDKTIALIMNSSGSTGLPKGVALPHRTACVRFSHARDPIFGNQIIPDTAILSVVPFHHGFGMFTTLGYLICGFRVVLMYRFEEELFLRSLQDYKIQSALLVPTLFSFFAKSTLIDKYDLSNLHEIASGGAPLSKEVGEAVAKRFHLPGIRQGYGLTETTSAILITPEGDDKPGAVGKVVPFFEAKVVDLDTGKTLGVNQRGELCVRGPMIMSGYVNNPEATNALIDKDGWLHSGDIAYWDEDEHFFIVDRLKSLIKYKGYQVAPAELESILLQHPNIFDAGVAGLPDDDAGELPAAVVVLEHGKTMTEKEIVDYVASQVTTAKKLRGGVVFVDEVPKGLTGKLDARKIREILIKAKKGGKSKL
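Purified P. pyralis luciferase (10nM final) with 10uM D-luciferin and 10uM ATP (Km levels) in 50mM Tris acetate pH 7.5, 10mM Mg acetate, 0.01% Tween-20, 0.05% BSA; qHTS 6-point titration, ~60 µM downward; luminescence read.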
SMN2 splice up: qHTS Assay for Enhancers of SMN2 Splice Variant Expression | Potency, µM (titrated, usually from 46.1 µM), for the others: at the top dose activity change, positive = activation, most hits filed as activators | 210,000 compounds, 2.8% hits | HEK293 SMN2-luciferase splicing reporter, luminescence, 30-36 h; note: % of control where 0% means no effect; nearly all actives have a fitted effect of over 55% in size
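qHTS luciferase splicing reporter: luminescence rises when SMN2 exon 7 is included in transfected HEK293 cells. Compound exposure lasted 30-36 h at 37C, with 4.5 mM final sodium butyrate as control, followed by a ONE-Glo read.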
The depositor's hits bear a star; ? = inconclusive; nt = not tested or not shown; [ ] = dose if it differs, or a comment. Calls come from the whole dose curve; as a rule, active = well fitted curve in the direction sought with a large enough effect; inconclusive = small, poorly fitted or top-dose-only effect, or another doubt; inactive = no such curve, though single readings can be large; an effect the other way counts as inactive or inconclusive. Potency is the fitted concentration of half-maximal effect.

SMILES	NPC1 promoter act	Rab9 prom act	ELG1 genotox	KinaseGlo FLuc	FLuc modulator	SMN2 splice up
CN1CCN(c2ccc(NC(=O)c3ccc4ccccc4c3)cc2)CC1	0.32µM*	0.56µM*	1.8µM*	nt	1.9µM*	nt
S=C(NCCc1ccccc1)Nc1ccc(Br)cc1	20%	?	14%	1%	19µM*	20µM*
COc1cc(C(=O)COC(=O)c2ccco2)cc(OC)c1OC	nt	nt	11%	nt	nt	nt
Cc1c(/C(O)=C2/C(=O)C(=O)N(Cc3cccnc3)C2c2ccccn2)cnn1-c1ccccc1 (stereo not drawn)	-5%	-17%	?	2%	15µM*	-19%
O=C(Nc1cccc(C(=O)N2CCN(c3ccc(F)cc3)CC2)c1)c1nsc2ccccc12	nt	nt	nt	nt	0.85µM*	nt
CNC(=O)COC(=O)/C=C/c1cn(-c2ccccc2)nc1-c1ccc2c(c1)OCCO2	-4%	18%	-4%	3%	-16%	-32%
Cc1cccc(-c2cc(C(=O)NCCCn3ccnc3)c3ccccc3n2)c1	-1%	-3%	2%	-7%	15µM*	-12%
O=C(Nc1cccc(Cl)c1)c1cc(-c2ccccc2)on1	nt	nt	nt	nt	1.5µM*	nt
O=C(Nc1c(C(=O)N2CCN(c3ccccn3)CC2)oc2ccccc12)c1ccc([N+](=O)[O-])cc1	2%	3%	-3%[9.26 µM]	nt	6.7µM*	nt
CC(=O)Nc1cccc(Oc2ccc3c(c2)C(=O)NC3=O)c1	19%	21%	?	nt	11µM*	nt
CCOC(=O)c1cccc(NC(=O)c2ccc3c(c2)OCO3)c1	0.4µM*	0.22µM*	?	nt	8.5µM*	nt
COc1ccccc1-c1c(C)nn2c(N3CCN(c4cccc(Cl)c4)CC3)cc(C)nc12	nt	nt	nt	nt	-2%	nt
COc1ccc([C@@H]2[C@H]3C(=O)N(c4cccc(C(F)(F)F)c4)C(=O)[C@H]3ON2C)cc1	3%	-4%	-9%	0%	3%	4%
Nc1ccc(-c2ccc(N)c(O)c2)cc1O	nt	nt	nt	nt	nt	-8%
O=C(NC1CCN(S(=O)(=O)c2ccccc2)CC1)c1ccc(F)cc1	-6%	-6%	-3%	nt	2%	nt
Cn1c(-c2ccc(Br)o2)nc2cc(Br)ccc21	1.4µM*	1.1µM*	?	-27%	1.9µM*	14µM*
Cc1ccccc1NC(=O)N1CCc2ccccc2C1	19%	27%	?	-1%	?	?
Cc1cc(/C=C\c2ccccc2)nc2ccccc12	23%	?	?	0%	1.5µM*	nt
Cc1ccc(CNC(=O)Cn2c3ncccc3c(=O)n2-c2ccccc2)cc1	nt	nt	nt	nt	-7%	nt
COc1ccc(-c2cc(C(=O)Oc3ccc(C)cc3)c3ccccc3n2)cc1	nt	nt	nt	nt	?	15%
NS(=O)(=O)c1ccc(CCNC(=O)c2cccc(S(=O)(=O)N3CCCC3)c2)cc1	-5%	1%	-1%	nt	2%	nt
Cc1ccc(C(=O)Cn2nc(C(=O)O)c3ccccc3c2=O)cc1C	4%	13%	1%	nt	6.7µM*	nt
Cc1cc(=O)c2c(O)c3c(O)cc(O)c4c5c(O)cc(O)c6c(O)c7c(=O)cc(C)c8c1c2c(c34)c(c65)c78	nt	nt	nt	?	nt	-80%
CCOC(=O)C1(Cc2ccccc2)CCCN(C2CCN(C(C)=O)CC2)C1 (stereo not drawn)	-1%	-2%	-1%	nt	1%	nt
COc1ccccc1OCCSc1nnnn1-c1ccc(C)cc1	15%	-5%	?	3%	17µM*	?
COc1ccc(Br)cc1C1Nc2cccc3cccc(c23)N1	?	23%	?	nt	-20%	nt
